Assay results as given in PubChem BioAssay (NCATS).
Records with an inconclusive call do not appear. Calls of active or inactive are those of the source. Unless noted, calls follow the shape of the dose curve; as a rule, active = well fitted curve in the direction sought with a large enough effect; inconclusive = small, poorly fitted or top-dose-only effect, or another doubt; inactive = no such curve, though single readings can be large; an effect the other way counts as inactive or inconclusive.

Experiments:
[1] = biological target: ATP-dependent DNA helicase Q1 (Homo sapiens) (UniProt P46063); test: qHTS Validation Assay for Inhibitors of RecQ-Like Dna Helicase 1 (RECQ1) (AID 2353); settings: recombinant RECQ1 helicase DNA unwinding assay; series mostly up to 25.6 µM
Sequence of ATP-dependent DNA helicase Q1 (Homo sapiens) (P46063 whole entry, looked up): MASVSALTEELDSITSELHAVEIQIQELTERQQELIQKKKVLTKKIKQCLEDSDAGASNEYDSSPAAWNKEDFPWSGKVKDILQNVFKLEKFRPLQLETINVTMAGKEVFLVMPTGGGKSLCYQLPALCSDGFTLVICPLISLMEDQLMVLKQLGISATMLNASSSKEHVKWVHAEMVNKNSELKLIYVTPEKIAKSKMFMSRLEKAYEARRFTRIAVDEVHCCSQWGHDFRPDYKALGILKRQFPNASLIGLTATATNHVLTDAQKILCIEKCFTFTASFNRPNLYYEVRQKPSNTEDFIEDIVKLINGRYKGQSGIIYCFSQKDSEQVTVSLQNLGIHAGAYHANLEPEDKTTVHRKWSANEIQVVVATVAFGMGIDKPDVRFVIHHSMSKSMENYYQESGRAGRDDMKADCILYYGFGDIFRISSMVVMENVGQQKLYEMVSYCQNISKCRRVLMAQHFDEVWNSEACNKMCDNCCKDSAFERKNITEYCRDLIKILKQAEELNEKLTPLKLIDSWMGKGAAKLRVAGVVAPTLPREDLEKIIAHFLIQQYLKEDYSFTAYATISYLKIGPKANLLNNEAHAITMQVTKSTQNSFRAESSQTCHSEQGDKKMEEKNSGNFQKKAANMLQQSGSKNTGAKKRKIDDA
Procedure, shortened: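 50 nM RECQ1T1 preincubated 15 min with compound in Tris pH 8.0 buffer with MgCl2, DTT, Tween-20 and 2.5 ug/ml poly(dI-dC); started with 200 nM TAMRA/BHQ-2 forked duplex and 2 mM ATP. Unwinding read as fluorescence (525/598 nm), two reads 2 h apart.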

[2] = Cytometric Cell-Based qHTS for Inhibitors of the mTORC1 Signaling Pathway in MEF (Tsc2-/-, p53-/-) Cells (AID 2660); settings: mTORC1 pathway cytometry; series mostly up to 38.3 µM;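 also: percent of cells above a phospho-rpS6 to PI ratio cutoff in each well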
Procedure, shortened: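 Cells are plated, treated with compound for 24 hrs at 37 degree Celsius, then fixed, blocked and immunostained for phospho-rpS6 Ser235/236. Propidium iodide counterstain follows. Per-well % positive cells is derived from the PI-normalized phospho-S6 signal.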

[3] = High Content Imaging Cell-Based qHTS for Inhibitors of the mTORC1 Signaling Pathway in MEF (Tsc2-/-, p53-/-) Cells (AID 2666); settings: at 38.3 µM (top of the series);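 also: percent of cells scored positive for phospho-rpS6 Ser235/236 immunostaining by imaging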
Procedure, shortened: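 Phospho-rpS6 (Ser235/236) immunofluorescence, normalized and scored as % positive cells using rapamycin and DMSO controls, was read in empty-vector Tsc2-/-, p53-/- MEFs after 24 h compound exposure at 37 C; propidium iodide counted cells.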

[4] = High Content Imaging Cell-Based qHTS for Inhibitors of the mTORC1 Signaling Pathway in MEF Cells (AID 2667); settings: series mostly up to 38.3 µM;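 also: Tsc2-/- p53-/- MEFs stably re-expressing wild-type Tsc2 exposed 24 h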
Procedure, shortened: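 WT MEFs (Tsc2-/-, p53-/- re-expressing Tsc2), in DMEM + 10% FBS, were treated with compound for 24 h at 37 C. Cells were then fixed and stained for phospho-rpS6 Ser235/236 with propidium iodide as cell count. Values are % positive cells, with thresholds set against rapamycin-treated cells.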

[5] = Cytometry Cell-Based qHTS for Inhibitors of the mTORC1 Signaling Pathway in MEF cells (AID 2668); settings: mTORC1 pathway readout; series mostly up to 38.3 µM;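 also: Tsc2-/- p53-/- mouse embryonic fibroblasts stably re-expressing wild-type Tsc2; percent cells positive for phospho-rpS6 Ser235/236 relative to propidium iodide stain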
Procedure, shortened: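 Phospho-rpS6 (Ser235/236) immunofluorescence over PI signal, scored as % positive cells using thresholds from 7.5 nM rapamycin and DMSO wells, after 24 h compound exposure of WT-Tsc2-rescued Tsc2-/-, p53-/- MEFs. PI cell count recorded for viability.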

[6] = Validation screen for small molecules that induce DNA re-replication in MCF 10A normal breast cells (AID 463097); settings: MCF 10A cells, DNA re-replication phenotype imaging; series mostly up to 46.1 µM; also: nearly all actives have a fitted effect of over 60% in size; also: potency is read from the fitted curve at half-maximal effect
Procedure, shortened: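 Read-out is Hoechst total nuclear intensity by fluorescence scanning imager, flagging increased high-DNA-content nuclei. Compounds were incubated with MCF 10A cells for 48 hr (37 C, 5% CO2) before 40 min staining.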

[7] = biological target: DNA polymerase III PolC-type (Bacillus subtilis (strain 168)) (UniProt P13267); test: qHTS Validation Assay for the Inhibitors of DNA Replication in Gram-Positive Bacteria (AID 485295); settings: Gram-positive bacterial DNA replication assay; series mostly up to 57.1 µM;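 also: reconstituted holoenzyme with PolC plus beta clamp SSB and primase; PicoGreen fluorescence of double-stranded DNA made on primed circular M13 template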
Sequence of DNA polymerase III PolC-type (Bacillus subtilis (strain 168)) (P13267 whole entry, looked up): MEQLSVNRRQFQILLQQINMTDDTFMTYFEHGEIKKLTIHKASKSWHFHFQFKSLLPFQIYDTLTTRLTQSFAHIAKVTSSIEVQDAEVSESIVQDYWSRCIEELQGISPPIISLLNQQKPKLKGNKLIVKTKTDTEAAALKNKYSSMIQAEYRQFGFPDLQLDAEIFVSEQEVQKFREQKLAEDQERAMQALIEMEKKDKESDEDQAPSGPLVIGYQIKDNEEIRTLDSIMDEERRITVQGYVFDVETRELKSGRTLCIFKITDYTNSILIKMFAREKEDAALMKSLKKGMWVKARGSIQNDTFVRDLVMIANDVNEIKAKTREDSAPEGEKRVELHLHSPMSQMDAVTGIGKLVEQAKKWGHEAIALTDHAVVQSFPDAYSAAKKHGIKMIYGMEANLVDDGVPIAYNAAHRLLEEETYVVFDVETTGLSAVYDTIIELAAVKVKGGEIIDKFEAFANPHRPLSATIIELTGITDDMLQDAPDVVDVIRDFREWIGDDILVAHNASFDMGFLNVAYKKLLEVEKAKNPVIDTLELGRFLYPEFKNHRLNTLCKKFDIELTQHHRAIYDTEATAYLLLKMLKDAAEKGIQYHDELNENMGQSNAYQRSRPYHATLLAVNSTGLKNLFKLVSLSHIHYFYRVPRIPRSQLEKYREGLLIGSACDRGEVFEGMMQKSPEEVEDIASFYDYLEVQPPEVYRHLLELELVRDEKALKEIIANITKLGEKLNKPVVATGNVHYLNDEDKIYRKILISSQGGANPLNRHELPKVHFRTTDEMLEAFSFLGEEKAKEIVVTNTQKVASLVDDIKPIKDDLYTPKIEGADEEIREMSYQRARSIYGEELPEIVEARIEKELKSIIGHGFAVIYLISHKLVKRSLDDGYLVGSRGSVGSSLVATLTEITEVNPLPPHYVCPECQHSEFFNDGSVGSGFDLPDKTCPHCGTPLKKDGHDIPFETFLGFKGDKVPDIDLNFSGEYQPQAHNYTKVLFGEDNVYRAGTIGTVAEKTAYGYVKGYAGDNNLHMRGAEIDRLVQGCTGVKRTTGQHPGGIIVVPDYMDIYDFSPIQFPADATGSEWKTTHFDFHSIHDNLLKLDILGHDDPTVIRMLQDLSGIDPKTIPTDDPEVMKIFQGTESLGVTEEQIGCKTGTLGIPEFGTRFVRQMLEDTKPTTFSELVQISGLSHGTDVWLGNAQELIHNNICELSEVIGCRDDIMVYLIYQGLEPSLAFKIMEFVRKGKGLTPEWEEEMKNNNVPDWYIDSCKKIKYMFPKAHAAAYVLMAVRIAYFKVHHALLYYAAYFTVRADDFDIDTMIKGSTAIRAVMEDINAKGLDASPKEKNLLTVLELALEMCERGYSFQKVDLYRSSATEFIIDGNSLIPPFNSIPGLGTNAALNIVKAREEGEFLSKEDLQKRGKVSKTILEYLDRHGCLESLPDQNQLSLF
Procedure, shortened: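 Double-stranded DNA product detected by PicoGreen fluorescence after EDTA quench. Compound incubated with B. subtilis holoenzyme (PolC, beta subunit, SSB, primase) before substrate addition; primed replication of M13Gori with dNTPs and NTPs at room temperature; DMSO defines 0% inhibition.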

[8] = biological target: Tumor susceptibility gene 101 protein (Homo sapiens) (UniProt Q99816); test: qHTS Validation Assay for Iinhibitors of HIV-1 Budding by Blocking the Interaction of PTAP/TSG101 (AID 485342; calls by dose curve); settings: TSG101-PTAP binding, fluorescence polarization, 4-point titration; series mostly up to 115 µM
Sequence of Tumor susceptibility gene 101 protein (Homo sapiens) (Q99816 whole entry, looked up, the tested form may be a part): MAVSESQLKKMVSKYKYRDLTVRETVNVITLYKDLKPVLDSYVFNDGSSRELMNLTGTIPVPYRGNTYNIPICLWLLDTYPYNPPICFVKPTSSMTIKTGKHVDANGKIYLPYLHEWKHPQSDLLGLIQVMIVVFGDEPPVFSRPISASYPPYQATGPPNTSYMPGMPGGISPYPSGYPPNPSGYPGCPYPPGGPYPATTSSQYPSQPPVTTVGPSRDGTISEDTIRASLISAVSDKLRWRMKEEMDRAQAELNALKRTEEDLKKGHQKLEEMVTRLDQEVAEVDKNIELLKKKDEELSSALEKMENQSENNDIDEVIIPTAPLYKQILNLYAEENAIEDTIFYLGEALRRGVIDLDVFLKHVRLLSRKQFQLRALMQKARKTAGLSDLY
Procedure, shortened: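 Fluorescence polarization of 50 nM FITC-PTAP peptide bound to 10 uM Tsg101 binding domain was read after 20 min room-temperature incubation with compounds, in 10 mM HEPES pH 7.5, 0.15 M NaCl, 0.01% Tween 20.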

[9] = qHTS Validation Assay to Find Inhibitors of Chronic Active B-Cell Receptor Signaling (AID 485345; active = well fitted curve in the direction sought with a large enough effect in the main read-out, with a control signal flat, not every such curve was filed as active); settings: ABC-DLBCL cells, chronic BCR signaling reporter, CBG luciferase; series mostly up to 46.1 µM
Procedure, shortened: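 TMD8 ABC-DLBCL cells stably carrying doxycycline-inducible IkappaBalpha–green luciferase fusion plus unfused red luciferase; compounds 46 uM to 3 nM, 4 h at 37C with doxycycline. Corrected green/red luminescence ratio normalized to 10 uM MG-132 and basal cell wells; curves fitted.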

[10] = biological target: Ubiquitin carboxyl-terminal hydrolase 2 (Homo sapiens) (UniProt O75604); test: qHTS Validation Assay for Inhibitors of Ubiquitin-specific Protease USP2a Using CHOP2 as the Reporter (AID 463106); settings: USP2a cleavage of CHOP2 reporter, enzymatic; series mostly up to 38.3 µM
Sequence of Ubiquitin carboxyl-terminal hydrolase 2 (Homo sapiens) (O75604 whole entry, looked up): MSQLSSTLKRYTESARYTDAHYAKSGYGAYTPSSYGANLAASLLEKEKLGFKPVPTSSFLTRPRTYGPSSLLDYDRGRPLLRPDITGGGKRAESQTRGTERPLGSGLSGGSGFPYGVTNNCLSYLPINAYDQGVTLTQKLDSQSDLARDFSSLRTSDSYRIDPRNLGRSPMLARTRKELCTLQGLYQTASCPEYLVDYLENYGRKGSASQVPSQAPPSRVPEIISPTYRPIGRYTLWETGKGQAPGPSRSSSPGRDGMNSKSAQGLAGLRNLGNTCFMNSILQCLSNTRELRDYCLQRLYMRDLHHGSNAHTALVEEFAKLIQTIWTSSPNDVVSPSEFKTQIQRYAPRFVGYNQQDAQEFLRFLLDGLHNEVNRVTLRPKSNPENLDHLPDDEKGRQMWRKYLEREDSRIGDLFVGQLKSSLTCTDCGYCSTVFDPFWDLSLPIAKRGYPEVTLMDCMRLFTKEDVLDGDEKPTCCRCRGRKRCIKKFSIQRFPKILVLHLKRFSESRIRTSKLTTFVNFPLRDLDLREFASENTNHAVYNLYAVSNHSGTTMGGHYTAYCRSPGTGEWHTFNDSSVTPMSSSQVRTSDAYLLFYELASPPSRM
Procedure, shortened: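 USP2 core (10 nM final) was preincubated with compound 30 min at RT in pH 8.0 Tris/CaCl2/beta-ME/CHAPS buffer. Ub-CHOP2 and reporter substrate (25 nM final each) were then added, with fluorescence (Ex 485/Em 531) read after 60 min. Data were normalized to NEM full inhibition and fitted to concentration-response curves.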

Measured: Potency

CC(C)C[C@H](NC(=O)[C@@H](O)[C@H](N)Cc1ccccc1)C(=O)O
not listed: [10]
inactive: all other assays above

Cc1cn[nH]c1
not listed: [7] | [10]
inactive: all other assays above

NC(N)=NC(=O)c1nc(Cl)c(N)nc1N
inactive: [1] | [2] | [4] | [5] | [6]

N=c1nc(N2CCCCC2)cc(N)n1O
not listed: [7] | [8] | [10]
inactive: all other assays above

O=C1CCc2cc(OCCCCc3nnnn3C3CCCCC3)ccc2N1
inactive: [1] | [2] | [4] | [5] | [6] | [10]

Clc1cccc(Cl)c1NC1=NCCN1
not listed: [3] | [7] | [8]
inactive: all other assays above

Cc1cnc(NC(=O)C2=C(O)c3ccccc3S(=O)(=O)N2C)s1
inactive: [1] | [2] | [4] | [5] | [6] | [7]

CCn1cc(C(=O)O)c(=O)c2cc(F)c(N3CCNC(C)C3)c(F)c21 (configuration not stated)
not listed: [3] | [7] | [10]
inactive: all other assays above

O=c1n(CCCN2CCN(c3cccc(Cl)c3)CC2)nc2ccccn12
inactive: [1] | [2] | [3] | [4] | [5] | [6]

CCCC(CCC)C(=O)O
not listed: [3] | [8] | [10]
inactive: all other assays above

CCN(CC)CCCC(C)Nc1ccnc2cc(Cl)ccc12 (configuration not stated)
not listed: [3] | [8]
inactive: all other assays above

Cc1ccc(N(CC2=NCCN2)c2cccc(O)c2)cc1
not listed: [3] | [8] | [10]
inactive: all other assays above

CNC[C@H](O)c1cccc(O)c1
not listed: [3] | [7] | [8]
inactive: all other assays above

CC(=O)Oc1ccccc1C(=O)O
not listed: [3] | [7] | [8]
inactive: all other assays above

CC(C)(C)NCC(O)c1ccc(O)c(CO)c1 (configuration not stated)
not listed: [3] | [7] | [10]
inactive: all other assays above

Nc1nc2ccc(OC(F)(F)F)cc2s1
inactive: [1] | [2] | [4] | [5]

CCCCNc1cc(C(=O)O)cc(S(N)(=O)=O)c1Oc1ccccc1
not listed: [3] | [7] | [10]
inactive: all other assays above

N[C@@H]1CONC1=O
not listed: [3] | [7] | [10]
inactive: all other assays above

CCC(C)N(C)C(=O)c1cc2ccccc2c(-c2ccccc2Cl)n1 (configuration not stated)
not listed: [3] | [8] | [10]
inactive: all other assays above

CC(C[N+](C)(C)C)OC(N)=O (configuration not stated)
inactive: [1] | [2] | [4] | [5] | [6] | [9]

CCOC(=O)C1=C[C@]2(CC)CCCN3CCc4c(n1c1ccccc41)[C@@H]32
inactive: [1] | [2] | [3] | [4] | [5] | [6]

O=C1CCC(N2C(=O)c3ccccc3C2=O)C(=O)N1 (configuration not stated)
not listed: [3] | [7] | [10]
inactive: all other assays above

NC[C@H](O)c1ccc(O)c(O)c1
not listed: [3] | [7] | [8]
inactive: all other assays above

NS(=O)(=O)c1cc2c(cc1Cl)NC=NS2(=O)=O
not listed: [3] | [8] | [10]
inactive: all other assays above

NCCCC(N)(C(=O)O)C(F)F (configuration not stated)
not listed: [3] | [8] | [10]
inactive: all other assays above

NNCCc1ccccc1
inactive: [1] | [2] | [4] | [5] | [6] | [8]

Cc1[nH]c(=O)c(C#N)cc1-c1ccc2nccn2c1
inactive: [1] | [2] | [4] | [5] | [6] | [9]

CC(C)(Sc1ccc(CCN(CCCCC2CCCCC2)C(=O)NC2CCCCC2)cc1)C(=O)O
inactive: [2] | [4] | [5]
active: [6] 12.6 µM

OC(CN1CCC(Cc2ccc(F)cc2)CC1)c1ccc(Cl)cc1 (configuration not stated)
inactive: [1] | [2] | [4] | [8] | [9]

Nc1nc2c(ncn2COCCO)c(=O)[nH]1
inactive: [1] | [2] | [4] | [5] | [6] | [9]

Cc1oncc1C(=O)Nc1ccc(C(F)(F)F)cc1
inactive: [1] | [2] | [4] | [5] | [7]

Nc1ccc(S(=O)(=O)Nc2ccnn2-c2ccccc2)cc1
inactive: [1] | [2] | [4] | [5] | [6] | [9]

Cc1cccc(-c2[nH]c(C(C)(C)C)nc2-c2ccc3nccnc3c2)n1
inactive: [2] | [3] | [4] | [9]

Oc1ccc(C2CNCCc3c2cc(O)c(O)c3Cl)cc1 (configuration not stated)
inactive: [2] | [4] | [5] | [6] | [9]

O=C(O)COCCN1CCN(C(c2ccccc2)c2ccc(Cl)cc2)CC1 (configuration not stated)
inactive: [2] | [5] | [9]

NC(=O)c1cnccn1
inactive: [1] | [2] | [4] | [5] | [6] | [9]

O=NN(CCCl)C(=O)NCCCl
inactive: [1] | [2] | [4] | [5] | [6] | [9]

Cc1[nH]c(=O)c(C#N)cc1-c1ccncc1
inactive: [1] | [2] | [4] | [5] | [6] | [9]

Cn1cnc([N+](=O)[O-])c1Sc1ncnc2nc[nH]c12
inactive: [1] | [2] | [4] | [5] | [8]

c1ccc([C@H]2CN3CCSC3=N2)cc1
inactive: [1] | [2] | [4] | [5] | [6] | [9]

Cc1ccccc1C(OCCN(C)C)c1ccccc1 (configuration not stated)
inactive: [1] | [2] | [4] | [5] | [6] | [9]

OC(CCN1CCCCC1)(c1ccccc1)C1CC2C=CC1C2 (configuration not stated)
inactive: [2] | [3] | [4] | [5] | [9]

CN1CCN(CCCN2c3ccccc3Sc3ccc(C(F)(F)F)cc32)CC1
inactive: [1] | [4]

O=C(Nc1nc2ccccc2n1CCN1CCOCC1)c1cccc([N+](=O)[O-])c1
inactive: [2] | [10] | [9]

C1COC(NC(C2CC2)C2CC2)=N1
inactive: [1] | [2] | [4] | [5] | [8] | [9]

Cc1cc2c(C(C)C)c(O)c(O)c(C=O)c2c(O)c1-c1c(C)cc2c(C(C)C)c(O)c(O)c(C=O)c2c1O
inactive: [8]

NCCc1ccc(O)c(O)c1
inactive: [1] | [2] | [6] | [9]

Nc1ncnc2nc(-c3ccc(N4CCOCC4)nc3)cc(-c3cccc(Br)c3)c12
inactive: [2] | [4] | [5]

CCOC(=O)N1CCC(=C2c3ccc(Cl)cc3CCc3cccnc32)CC1
inactive: [1] | [2] | [10]

O=c1[nH]cnc2[nH]ncc12
inactive: [1] | [2] | [4] | [5] | [6] | [9]

CC(C)NCC(O)COc1ccc(COCCOC(C)C)cc1 (configuration not stated)
inactive: [1] | [2] | [4] | [5] | [6] | [9]

C[C@]12CCC(=O)C=C1CC[C@@H]1[C@@H]2[C@@H](O)C[C@@]2(C)[C@H]1CC[C@]2(O)C(=O)CO
inactive: [2] | [3] | [4] | [5]
